Measured values from PubChem BioAssay AID2546 (National Center for Advancing Translational Sciences (NCATS), 2010).
About 11,000 (3.5%) of roughly 310,000 compounds were called active. Roughly 8% stayed inconclusive and do not appear here. This excerpt belongs to a sample that is enriched for actives. Values without a mark were called inactive. Calls follow the shape of the dose curve; as a rule, active = well fitted inhibition curve with a large enough effect; inconclusive = small, poorly fitted or top-dose-only effect, or effect the other way; inactive = flat fitted curve, though single readings scatter.

test: VP16 counterscreen qHTS for inhibitors of ROR gamma transcriptional activity; settings: Drosophila S2 Gal4-VP16 UAS-luciferase, luminescence, 20 h; series mostly up to 53.6 µM; activity, negative = inhibition: at the top concentration;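 also: Gal4-VP16 expression switched on by copper sulfate through the metallothionein promoter; nearly all actives have a fitted effect of over 50% in size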
% is scaled to controls: 0 for no effect and ±100 for the full control effect; potency is read from the fitted curve at half-maximal effect.

First: CC1C(=O)N(Cc2ccccc2)c2ccccc2N1C(=O)c1ccccc1 (stereo unspecified)
Second: O=C(c1ccccc1F)N(Cc1ccccc1)Cc1ccccc1
The “activity, negative = inhibition” value of the first is lower: 1.8% for the first, 5.22% for the second.

Compared with `COc1ccc(CSc2nnnn2-c2ccc(C(=O)O)cc2)cc1`, `COc1ccc(-n2ncc3c(SCC(=O)NNC(C)=O)ncnc32)cc1` is lower in “activity, negative = inhibition” value: -2.54% for the first, -6.63% for the second.

Compared with `COCCCNC(=O)[C@H]1N2C(=O)c3ccccc3C2SC1(C)C` (stereo partly specified), `CC[C@]1(c2ccccc2OC)C(=O)N(C(=O)OC)N1C(=O)OC` is higher in “activity, negative = inhibition” value: -8.98% for the first, 0.759% for the second.

Going from `COc1ccc(CCn2c(-c3ccco3)nc3nc4ccccc4nc32)cc1OC` to `COc1cc2ccccc2cc1C(=O)Nc1ccccc1C`, the “activity, negative = inhibition” value rises from 0.686% to 12.7%.

Going from `CCn1cc(C(=O)NCCC(=O)NCCO)c(=O)c2cc3c(cc21)OCO3` to `CC1CCN(c2ccc(C(=O)NCc3ccc4c(c3)OCO4)cc2[N+](=O)[O-])CC1`, the “activity, negative = inhibition” value rises from -0.42% to 2.28%.

First: O=C(N/C(=C/c1ccc(Cl)cc1)C(=O)N1CCCCC1)c1ccco1
Second: O=C(c1ccco1)N1CCN(Cc2cccc(C(F)(F)F)c2)CC1
The “activity, negative = inhibition” value of the first is lower: -4.41% for the first, -1.59% for the second.

Compared with `COC(=O)c1ccc(CNC(=O)c2ccc3oc(C(C)C)nc3c2)cc1`, `COc1cccc2cc(C(=O)NCc3ccc(C)cc3)c(=N)oc12` is lower in “activity, negative = inhibition” value: -1.6% for the first, -2.34% for the second.

First: O=c1[nH]c(/C=C\c2cccc(C(F)(F)F)c2)nc(O)c1[N+](=O)[O-]
Second: O=C(/C=C/c1ccc(Cl)c([N+](=O)[O-])c1)c1cccnc1
The “activity, negative = inhibition” value of the first is lower: -4.83% for the first, 3.34% for the second.

Compared with `CCN1CCN(C(=O)C2CCN(S(=O)(=O)c3cc(Cl)ccc3Cl)CC2)CC1`, `Cc1[nH]c(C)c(S(=O)(=O)N2CCN(c3cccc(C(F)(F)F)c3)CC2)c1C(=O)N1CCCC1` is lower in “activity, negative = inhibition” value: 4.33% for the first, 2.52% for the second.

Going from `CCCCOc1ccc(C(C)(O)CCN2CCOCC2)cc1` (stereo unspecified) to `CSc1ccc(CNCCN2CCOCC2)cc1`, the “activity, negative = inhibition” value falls from 3.9% to 1.08%.

First: COc1ccc(/C=C/c2c(-c3cccc(C)c3)oc3ccc(-c4ccc5c(c4)OCO5)cc23)cc1
Second: Cc1cccc(-c2nc(Nc3ccc(O)cc3)c3ccccc3n2)c1
The “activity, negative = inhibition” value of the first is higher: -8.59% for the first, -10.1% for the second.

First: Cc1ccc(/C=N/NC(=O)CNC(=O)COc2ccccc2)o1
Second: Cc1ccc(OCC(=O)NC(C)c2ccccc2)cc1C (stereo unspecified)
The “activity, negative = inhibition” value of the first is lower: 2.06% for the first, 9.83% for the second.

First: N=c1oc2ccccc2cc1C(=O)N/N=C/c1ccccc1
Second: COc1cc(/C=N/NC(=O)Cc2ccccc2)cc(OC)c1OC
The “activity, negative = inhibition” value of the first is lower: -9.15% for the first, -3.11% for the second.

First: COc1ccc(N(C(=O)c2snc(C(N)=O)c2N)C(C(=O)NC2CCCC2)c2ccc(C)o2)c(OC)c1 (stereo unspecified)
Second: Cc1ccc(N(C(=O)c2snc(C(N)=O)c2N)C(C(=O)NCC2CCCO2)c2c[nH]c3ccccc23)cc1 (stereo unspecified)
The “activity, negative = inhibition” value of the first is higher: 5.86% for the first, 4.57% for the second.

First: Cc1cccc(-n2ncc(C#N)c2-n2cccc2)c1
Second: COc1ccc(Oc2c(Cl)cnn(-c3ccccc3)c2=O)cc1
The “activity, negative = inhibition” value of the first is higher: 5.67% for the first, -16.5% for the second.

Compared with `O=C(CSc1ccc(-c2ccccn2)nn1)Nc1ccccc1`, `O=C(c1ccccc1)N1N=C(c2ccccc2O)CC1c1ccc(Br)cc1` (stereo unspecified) is lower in “activity, negative = inhibition” value: 8.15% for the first, -4.58% for the second.

Going from `Clc1nc(NC2CCCC2)nc(N2CCOCC2)n1` to `Cc1ccc(S(=O)Cc2ccc(C(=O)N3CCN(C4CCCCC4)CC3)o2)cc1` (stereo unspecified), the “activity, negative = inhibition” value falls from 2.03% to -1.07%.

Going from `O=C(NNC(=O)C(O)c1ccccc1)NC1CCCCC1` (stereo unspecified) to `Cc1nn(-c2ccccc2)c(C)c1C(=O)OCC(=O)NC(=O)NC1CCCCC1`, the “activity, negative = inhibition” value rises from -6.21% to 1.2%.

Compared with `c1ccc2c(Nc3ccncc3)nc(-c3ccoc3)nc2c1`, `O=C(Nc1ccc(NC(=O)c2cccs2)cc1)c1ccc2ccccc2c1` is higher in “activity, negative = inhibition” value: -20.6% for the first, 4.21% for the second.

Compared with `COCCc1nn2c(=O)cc(COC(=O)c3cc(OC)c(OC)c(OC)c3)nc2s1`, `COC(=O)C1(CCSC)NC(c2ccc(OC)cc2OC)C2C(=O)N(c3cccc(C(C)=O)c3)C(=O)C21` (stereo unspecified) is lower in “activity, negative = inhibition” value: 1.47% for the first, 0.119% for the second.

First: Cc1cc(C(=O)NC2CC(C)(C)Cc3c2cnn3-c2ccccc2)n[nH]1 (stereo unspecified)
Second: Cc1nn(-c2ccccc2)c2c1c(C)c(CCC(=O)NCC1CCCO1)c(=O)n2C (stereo unspecified)
The “activity, negative = inhibition” value of the first is higher: 20.9% for the first, -5.19% for the second.

First: C/C(=N\NC(=O)c1ccccc1C)c1ccc(N2CCOCC2)cc1
Second: C/C(=N\NC(=O)c1nc(C)cc(C)n1)c1ccccc1
The “activity, negative = inhibition” value of the first is higher: 8.88% for the first, -5.35% for the second.

First: CNC(=O)C(NC(=O)c1ccccc1)=C(C)C
Second: CC(=O)NC(=O)c1ccccc1O
The “activity, negative = inhibition” value of the first is higher: -6.26% for the first, -11.3% for the second.

Compared with `CCc1cc(=O)oc2c(C)c(OCC(=O)N3CC[C@@]4(O)CCCC[C@H]4C3)ccc12`, `Cc1c(C)c2ccc(OCC(=O)N3CCN(c4cccc(Cl)c4)CC3)cc2oc1=O` is higher in “activity, negative = inhibition” value: -6.71% for the first, -5.7% for the second.

Compared with `COc1ccc(CNC(=O)C2CCN(S(=O)(=O)c3ccc(SC)cc3)CC2)cc1`, `CCOc1ccc(CC(=O)NC2CCN(Cc3ccccc3)CC2)cc1` is higher in “activity, negative = inhibition” value: -15.2% for the first, -3.19% for the second.

First: COc1cccc(NC(=O)[C@H](Cc2c[nH]c3ccccc23)NC(=O)[C@@H]2Cc3ccccc3CN2)c1
Second: COc1cccc(CNC(=O)CCC2CCCN(C(=O)c3ccc(F)c(Cl)c3)C2)c1 (stereo unspecified)
The “activity, negative = inhibition” value of the first is lower: -1.61% for the first, 0.579% for the second.

Compared with `O=C1CCN(CCCc2ccccc2)CCN1CCO`, `Cc1cc(NC(=O)CCN2CCN(Cc3ccccc3)CC2)ccc1Br` is higher in “activity, negative = inhibition” value: -20.6% for the first, -8.54% for the second.

Compared with `CCOc1ccccc1OCCCNCc1ccccc1`, `CCOC(=O)COn1c(=O)c(-c2ccc(OCC)cc2)[n+]([O-])c2ccccc21` is higher in “activity, negative = inhibition” value: -14.8% for the first, -6.45% for the second.

Going from `Cc1ccc(NS(=O)(=O)c2ccc3c(c2)n(C)c(=O)c(=O)n3C)c(C)c1` to `CC1CCN(c2ccc(S(=O)(=O)Nc3cc(C(=O)O)cc(C(=O)O)c3)cc2[N+](=O)[O-])CC1`, the “activity, negative = inhibition” value rises from -22.3% to -8.43%.

Compared with `CC(=O)CCC(=O)c1ccc2ccccc2c1`, `COCCNC(=O)c1ccc2c(c1)ncn2-c1ccc(C)c(Cl)c1` is higher in “activity, negative = inhibition” value: -10.3% for the first, 2.37% for the second.

Compared with `CCSc1nsc(NC(=O)Nc2ccccc2OC)n1`, `CC(C)(C)C(=O)Cn1c(NCCO)nc2ccccc21` is lower in “activity, negative = inhibition” value: 24.6% for the first, -14.2% for the second.

Compared with `CCC1Oc2ccccc2N(CC(=O)NCCCN2CCN(CC)CC2)C1=O` (stereo unspecified), `CCn1c(C(C)NC(=O)c2ccc(C)cc2)n[nH]c1=S` (stereo unspecified) is lower in “activity, negative = inhibition” value: 6.78% for the first, 0.348% for the second.

Compared with `O=C(Nc1cccnc1)c1cc(Cl)ccc1Cl`, `Cc1cc(NC(=O)CSc2nc(=O)cc(N)n2-c2ccc(F)cc2)no1` is higher in “activity, negative = inhibition” value: -0.679% for the first, 8.25% for the second.

First: COc1cccc(CNC(=O)C2CCCN(c3ncnc4c3nc3n4CCCCC3)C2)c1 (stereo unspecified)
Second: O=C(O)[C@@H]1CCCN1c1ncnc2sc3c(c12)CCC3
The “activity, negative = inhibition” value of the first is higher: -0.486% for the first, -4.98% for the second.

Compared with `Cc1cn([C@H]2CC(F)[C@@H](CO)O2)c(=O)[nH]c1=O` (stereo partly specified), `CC(C)n1c(-c2ccncc2)n[nH]c1=S` is higher in “activity, negative = inhibition” value: 0.784% for the first, 4.59% for the second.

Compound `Cn1cccc1-c1nc2ccccc2n1C` has an activity, negative = inhibition of -16.5% [at 10 µM].

For `Cn1c(-c2ccco2)nc2cc3ccccc3cc21`, the Potency was 11.2 µM (active).
With `FC(F)(F)C1CCCN(c2nsc3ccccc23)C1` (stereo unspecified) the Potency was 28.2 µM (active).
In the case of `CC(C)(C)c1ccc(CCC2OCC(CN3CCOCC3)O2)cc1` (stereo unspecified), the Potency is reported as 4.47 µM (active).
With `Cc1ccc(/C=N/NC(=O)c2cc3ccccc3cc2O)o1` the Potency was 1.58 µM (active).
For `Cc1cccc(-n2ncc(Cl)c(Cl)c2=O)c1`, the Potency was 14.1 µM (active).
For `Cc1nc(/N=C(\N)NC(=O)NC2CCCCC2)nc2ccccc12`, the Potency was 7.94 µM (active).
In the case of `c1ccc2c(Nc3ccncc3)nc(-c3ccc4c(c3)OCO4)nc2c1`, the Potency is reported as 17.8 µM (active).
In the case of `C/C(=N\NC(=O)c1ccoc1C)c1ccccc1O`, the Potency is reported as 0.708 µM (active).
For `CC(C)=C(NC(=O)c1ccccc1)C(=O)N/N=C(\C)c1ccccc1O`, the Potency was 2.51 µM (active).
In the case of `CCOc1ccccc1N1CN(Cc2ccccc2)CNC1=S`, the Potency is reported as 11.2 µM (active).
With `C=CC(=O)c1ccc2ccccc2c1` the Potency was 0.708 µM (active).
In the case of `CC1CCN(c2ccc(C(=O)Nc3nnc(C4CC4)s3)cc2[N+](=O)[O-])CC1`, the Potency is reported as 17.8 µM (active).
In the case of `O=C(/C=C/c1ccc(Cl)cc1Cl)c1cccnc1`, the Potency is reported as 6.31 µM (active).
With `OCCNc1nc2ccccc2n1-c1ncnc2sc3c(c12)CCC3` the Potency was 10 µM (active).
For `CCn1c(-c2ccncc2)n[nH]c1=S`, the Potency was 11.2 µM (active).
